According to ChEMBL document CHEMBL1961873, “Compounds: GSK PKIS; Assays: Nanosyn kinase panel” (2012):

Columns and labels:
[1] = target: Sphingosine kinase 1 (Homo sapiens) (UniProt Q9NYA1); conditions: at 1 µM;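 also: mean SPHK1 inhibition value reported from the GSK PKIS kinase panel screen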
[2] = target: T1, Sphingosine kinase 2 (Homo sapiens) (UniProt Q9NRA0); conditions: at 0.1 µM
T1 sequence (whole entry): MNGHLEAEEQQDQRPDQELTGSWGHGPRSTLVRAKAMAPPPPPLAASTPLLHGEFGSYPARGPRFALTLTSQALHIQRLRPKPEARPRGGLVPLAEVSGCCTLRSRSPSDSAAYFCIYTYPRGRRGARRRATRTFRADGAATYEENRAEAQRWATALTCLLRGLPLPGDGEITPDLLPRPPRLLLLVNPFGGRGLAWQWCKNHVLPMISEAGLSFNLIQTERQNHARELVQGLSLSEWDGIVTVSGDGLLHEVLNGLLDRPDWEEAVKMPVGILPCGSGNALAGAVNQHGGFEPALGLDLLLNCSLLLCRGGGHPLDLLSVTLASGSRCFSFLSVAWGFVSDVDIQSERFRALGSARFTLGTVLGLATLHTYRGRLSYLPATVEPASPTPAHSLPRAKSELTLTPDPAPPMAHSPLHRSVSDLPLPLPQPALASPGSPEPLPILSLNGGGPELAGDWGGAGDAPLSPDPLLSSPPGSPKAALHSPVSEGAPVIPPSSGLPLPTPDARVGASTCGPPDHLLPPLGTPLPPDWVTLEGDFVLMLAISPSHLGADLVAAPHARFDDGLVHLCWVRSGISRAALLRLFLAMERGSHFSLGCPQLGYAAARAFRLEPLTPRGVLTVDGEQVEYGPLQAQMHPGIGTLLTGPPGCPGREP

[3] = target: T1, Sphingosine kinase 2 (Homo sapiens); conditions: at 1 µM
[4] = target: Casein kinase II subunit alpha (Homo sapiens) (UniProt P68400); conditions: at 0.1 µM
Sequence of Casein kinase II subunit alpha (Homo sapiens) (P68400 whole entry, looked up): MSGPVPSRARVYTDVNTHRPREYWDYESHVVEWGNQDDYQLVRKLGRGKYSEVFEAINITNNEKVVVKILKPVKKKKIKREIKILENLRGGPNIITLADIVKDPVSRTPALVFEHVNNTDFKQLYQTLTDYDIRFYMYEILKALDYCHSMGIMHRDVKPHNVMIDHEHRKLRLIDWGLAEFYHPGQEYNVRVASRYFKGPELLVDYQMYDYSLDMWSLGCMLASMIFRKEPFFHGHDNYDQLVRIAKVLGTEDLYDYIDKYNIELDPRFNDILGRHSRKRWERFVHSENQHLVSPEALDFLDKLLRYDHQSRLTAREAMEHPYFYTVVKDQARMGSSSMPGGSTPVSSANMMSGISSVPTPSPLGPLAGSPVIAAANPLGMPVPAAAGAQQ

[5] = target: Casein kinase II subunit alpha (Homo sapiens) (UniProt P68400); conditions: at 1 µM
[6] = target: T2, Inhibitor of nuclear factor kappa-B kinase subunit alpha (Homo sapiens) (UniProt O15111); conditions: at 0.1 µM
T2 sequence (whole entry): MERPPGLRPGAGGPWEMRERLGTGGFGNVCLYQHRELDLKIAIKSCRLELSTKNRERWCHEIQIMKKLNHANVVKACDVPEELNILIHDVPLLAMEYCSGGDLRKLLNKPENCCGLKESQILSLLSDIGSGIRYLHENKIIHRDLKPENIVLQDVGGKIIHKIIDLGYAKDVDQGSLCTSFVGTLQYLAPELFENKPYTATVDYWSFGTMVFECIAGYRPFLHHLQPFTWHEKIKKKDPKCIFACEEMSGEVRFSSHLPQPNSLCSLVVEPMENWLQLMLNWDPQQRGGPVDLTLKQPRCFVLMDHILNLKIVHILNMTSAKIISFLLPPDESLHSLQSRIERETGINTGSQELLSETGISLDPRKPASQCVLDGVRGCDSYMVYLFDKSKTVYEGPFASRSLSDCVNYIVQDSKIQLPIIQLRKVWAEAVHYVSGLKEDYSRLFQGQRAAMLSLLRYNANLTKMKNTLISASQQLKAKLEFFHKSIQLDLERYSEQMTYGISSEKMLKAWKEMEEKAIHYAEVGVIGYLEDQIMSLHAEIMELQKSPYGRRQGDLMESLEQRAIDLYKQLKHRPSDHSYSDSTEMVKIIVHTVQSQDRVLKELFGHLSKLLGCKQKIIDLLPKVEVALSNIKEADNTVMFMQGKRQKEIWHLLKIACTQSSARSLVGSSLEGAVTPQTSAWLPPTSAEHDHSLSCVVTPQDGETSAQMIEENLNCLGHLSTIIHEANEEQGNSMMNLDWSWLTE

[7] = target: T2, Inhibitor of nuclear factor kappa-B kinase subunit alpha (Homo sapiens); conditions: at 1 µM
[8] = target: T3, Inhibitor of nuclear factor kappa-B kinase subunit beta (Homo sapiens) (UniProt O14920); conditions: at 0.1 µM
T3 sequence (whole entry): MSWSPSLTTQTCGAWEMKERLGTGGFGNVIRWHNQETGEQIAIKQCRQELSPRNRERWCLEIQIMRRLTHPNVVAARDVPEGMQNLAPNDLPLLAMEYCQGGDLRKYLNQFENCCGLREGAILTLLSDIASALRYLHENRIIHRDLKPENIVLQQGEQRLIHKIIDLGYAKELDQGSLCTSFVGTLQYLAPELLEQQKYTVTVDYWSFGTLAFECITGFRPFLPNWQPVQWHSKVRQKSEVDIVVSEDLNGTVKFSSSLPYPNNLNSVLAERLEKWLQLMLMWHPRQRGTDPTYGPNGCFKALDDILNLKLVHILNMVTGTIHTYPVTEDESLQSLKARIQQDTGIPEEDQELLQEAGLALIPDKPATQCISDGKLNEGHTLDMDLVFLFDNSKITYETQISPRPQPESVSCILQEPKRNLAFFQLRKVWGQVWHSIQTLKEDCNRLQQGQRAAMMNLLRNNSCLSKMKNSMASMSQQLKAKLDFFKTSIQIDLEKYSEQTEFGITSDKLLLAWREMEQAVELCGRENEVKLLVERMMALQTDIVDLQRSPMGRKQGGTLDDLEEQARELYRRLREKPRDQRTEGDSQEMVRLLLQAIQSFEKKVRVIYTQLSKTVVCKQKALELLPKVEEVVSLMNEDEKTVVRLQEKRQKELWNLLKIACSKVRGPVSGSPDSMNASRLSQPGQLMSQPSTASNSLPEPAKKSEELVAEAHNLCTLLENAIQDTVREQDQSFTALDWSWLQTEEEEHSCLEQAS

[9] = target: T3, Inhibitor of nuclear factor kappa-B kinase subunit beta (Homo sapiens); conditions: at 1 µM
[10] = target: T4, Inhibitor of nuclear factor kappa-B kinase subunit epsilon (Homo sapiens) (UniProt Q14164); conditions: at 0.1 µM;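 also: mean inhibition of IKKε reported, from the GSK PKIS dataset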
T4 sequence (whole entry): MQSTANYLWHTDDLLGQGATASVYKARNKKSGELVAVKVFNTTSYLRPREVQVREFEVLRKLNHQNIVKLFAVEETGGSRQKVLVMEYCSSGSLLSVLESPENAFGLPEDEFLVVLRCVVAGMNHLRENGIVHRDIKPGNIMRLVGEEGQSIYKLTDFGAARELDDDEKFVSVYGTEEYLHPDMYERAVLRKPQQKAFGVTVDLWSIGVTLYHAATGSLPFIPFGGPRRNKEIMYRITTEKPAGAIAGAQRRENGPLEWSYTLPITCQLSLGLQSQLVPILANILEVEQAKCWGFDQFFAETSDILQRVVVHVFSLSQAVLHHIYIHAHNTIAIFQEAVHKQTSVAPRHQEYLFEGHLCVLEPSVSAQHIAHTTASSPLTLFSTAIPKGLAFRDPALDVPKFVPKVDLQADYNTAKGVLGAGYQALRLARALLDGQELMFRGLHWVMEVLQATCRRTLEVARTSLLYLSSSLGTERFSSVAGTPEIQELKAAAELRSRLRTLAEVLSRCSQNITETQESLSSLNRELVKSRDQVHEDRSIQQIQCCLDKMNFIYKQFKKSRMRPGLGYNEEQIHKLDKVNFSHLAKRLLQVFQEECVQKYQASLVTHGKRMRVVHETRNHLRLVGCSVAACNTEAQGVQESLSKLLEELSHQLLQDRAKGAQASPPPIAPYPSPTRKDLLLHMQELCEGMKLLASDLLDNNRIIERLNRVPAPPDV

Sequence of Sphingosine kinase 1 (Homo sapiens) (Q9NYA1 whole entry): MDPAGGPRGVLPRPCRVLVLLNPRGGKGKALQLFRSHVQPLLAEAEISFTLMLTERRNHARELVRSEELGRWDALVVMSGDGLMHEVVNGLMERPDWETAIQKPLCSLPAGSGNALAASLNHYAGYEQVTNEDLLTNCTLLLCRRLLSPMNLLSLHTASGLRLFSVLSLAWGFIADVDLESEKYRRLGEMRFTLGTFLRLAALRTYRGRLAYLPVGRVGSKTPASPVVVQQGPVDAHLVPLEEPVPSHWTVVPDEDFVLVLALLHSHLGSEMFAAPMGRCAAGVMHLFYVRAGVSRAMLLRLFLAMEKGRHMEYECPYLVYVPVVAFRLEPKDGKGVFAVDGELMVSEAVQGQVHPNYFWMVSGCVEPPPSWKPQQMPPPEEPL

NCc1ccc(-n2c(-c3nonc3N)nc3cnccc32)cc1
inhibition [1]: -0.9%
inhibition [2]: 0.05%
inhibition [3]: -0.74%
inhibition [4]: 9.32%
inhibition [5]: 9.93%
inhibition [6]: 7.27%
inhibition [7]: 7.43%
inhibition [8]: 8.87%
inhibition [9]: 7.17%
inhibition [10]: 5.51%

Fc1ccc(-c2ncn(CCCN3CCOCC3)c2-c2ccncc2)cc1
inhibition [1]: -2.07%
inhibition [2]: -0.81%
inhibition [3]: -0.25%
inhibition [4]: -2.49%
inhibition [5]: -6%
inhibition [7]: -8.87%
inhibition [8]: 7.22%
inhibition [9]: 3.34%
inhibition [10]: 4.58%

Cc1nnc(-c2ccc(C)c(-c3ccc(C(=O)NCc4ccc(Cl)cc4)cc3)c2)o1
inhibition [1]: -3.95%
inhibition [2]: 0.02%
inhibition [3]: 0.44%
inhibition [4]: 2.9%
inhibition [5]: 5.39%
inhibition [6]: 8.21%
inhibition [7]: 5.98%
inhibition [8]: 6.95%
inhibition [9]: 4.95%
inhibition [10]: 5.66%

Fc1ccc(-c2nc3n(c2-c2ccncc2)CCS3)cc1
inhibition [1]: -0.03%
inhibition [2]: -0.14%
inhibition [3]: -0.18%
inhibition [4]: 0.53%
inhibition [5]: -1.41%
inhibition [6]: 5.66%
inhibition [7]: 4.06%
inhibition [8]: 6.22%
inhibition [9]: 4.63%
inhibition [10]: 5.03%

NS(=O)(=O)c1ccc(N/N=C2\C(=O)Nc3ccc(-c4cnco4)cc32)cc1
inhibition [1]: 1.01%
inhibition [2]: 1.12%
inhibition [3]: -1.25%
inhibition [4]: 5.69%
inhibition [5]: 15.2%
inhibition [6]: 1.42%
inhibition [7]: 35.1%
inhibition [8]: 2.62%
inhibition [9]: 10.4%
inhibition [10]: 5.68%

COc1ccc2cc(-c3c(-c4ccncc4)nc(-c4ccc(S(C)(=O)=O)cc4C)n3C)ccc2c1
inhibition [1]: -0.37%
inhibition [2]: -0.27%
inhibition [3]: 4.01%
inhibition [4]: 3.63%
inhibition [5]: 4.57%
inhibition [6]: -0.1%
inhibition [7]: 3.23%
inhibition [8]: 6.82%
inhibition [9]: 7.83%
inhibition [10]: 6.25%

C[C@@H](Oc1cc(-n2cnc3ccc(OC4CCN(C)CC4)cc32)sc1C(N)=O)c1ccccc1Cl
inhibition [1]: -0.63%
inhibition [2]: -0.31%
inhibition [3]: -1.96%
inhibition [4]: 8.71%
inhibition [5]: 7.82%
inhibition [6]: 6.24%
inhibition [7]: 7.13%
inhibition [8]: 7.4%
inhibition [9]: 4.96%
inhibition [10]: 5.46%

C/C(Nc1ccc(S(N)(=O)=O)cc1)=C1/C(=O)Nc2ccccc21
inhibition [1]: 2.7%
inhibition [2]: 0.02%
inhibition [3]: 0.53%
inhibition [4]: -0.1%
inhibition [5]: 7.42%
inhibition [6]: 4.91%
inhibition [7]: 2.59%
inhibition [8]: -0.76%
inhibition [9]: 1.17%
inhibition [10]: -2.73%

C[C@@H](Oc1cc(-n2cnc3ccc(OCC4CCN(C)CC4)cc32)sc1C(N)=O)c1ccccc1Cl
inhibition [1]: 1.57%
inhibition [3]: -0.12%
inhibition [4]: 6.48%
inhibition [5]: 19.4%
inhibition [6]: 5.03%
inhibition [7]: 1.69%
inhibition [8]: 1.98%
inhibition [9]: 3.37%
inhibition [10]: 2.73%
